Bioassay records: PubChem, several laboratories
Pemphigus Ab inh: blocks pemphigus antibody binding to human desmoglein-3; 0.48% of 310,000 active; DSG3-coupled beads, scFv-anti-DSG3-GFP binding, flow cytometry; stronger effect = lower value; binding (percent of control), % at 10 µM; AID 588358; P32926;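 active = binding more than 3 SD below its plate's average and above zero; inconclusive = below that plate limit but binding exactly zero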;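 note: hits lower antibody fragment binding to DSG3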
PAFAH1B3 FP inh: blocks human PAF acetylhydrolase 1B catalytic subunit 3; Q15102; recombinant PAFAH1B3, FP-rhodamine probe, fluorescence polarization; inhibition, % at 3.39 µM; 0.28% of 340,000 active;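 active = inhibition above the screen-wide average of all tested compounds plus 3 SD, cut at about 25% in these data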
Target sequence (Q15102 whole entry, looked up): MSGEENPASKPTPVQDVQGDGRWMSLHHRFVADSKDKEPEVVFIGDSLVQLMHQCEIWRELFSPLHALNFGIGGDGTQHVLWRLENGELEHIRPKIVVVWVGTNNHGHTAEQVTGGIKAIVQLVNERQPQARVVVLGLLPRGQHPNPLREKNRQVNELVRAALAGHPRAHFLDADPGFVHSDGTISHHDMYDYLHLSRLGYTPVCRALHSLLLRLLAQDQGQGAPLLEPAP
PAFAH2 inh: PAFAH2 (human) inhibition | recombinant PAFAH2, FP-rhodamine activity probe, fluorescence polarization | inhibition, % at 3.39 µM | 0.99% of 340,000 active;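 active = inhibition above the mean over all tested compounds plus 3 SD, cut at about 30% in these data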;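 note: inhibitors block probe labeling of enzyme so polarization drops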
M18AAP inhibitor: blocks P. falciparum M18 aspartyl aminopeptidase | recombinant PfM18AAP, H-Glu-NHMec fluorogenic cleavage | inhibition, % at 7.35 µM | 1.2% of 290,000 active | AID 1822;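 active = inhibition above the campaign mean inhibition over all tested compounds plus 3 SD, cut at about 28% in these data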
pPAFAH inh: inhibitors of human plasma PAF acetylhydrolase (pPAFAH); recombinant pPAFAH, FP-rhodamine probe fluorescence polarization; Q13093; 1.5% of 330,000 active; inhibition, % at 3.39 µM;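 active = inhibition above the mean inhibition across the screen plus 3 SD, cut at about 25% in these data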;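 note: inhibitors block binding of the rhodamine activity-based probe so polarization drops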
PAFAH1B2 inh: inhibitors of human PAFAH1B2; P68402; recombinant PAFAH1B2, FP-rhodamine activity probe, fluorescence polarization; inhibition, % at 3.39 µM; 1.2% of 340,000 active; AID 492953;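 active = inhibition above the mean of all tested compounds plus 3 SD, cut at about 24% in these data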
Target sequence (P68402 whole entry, looked up): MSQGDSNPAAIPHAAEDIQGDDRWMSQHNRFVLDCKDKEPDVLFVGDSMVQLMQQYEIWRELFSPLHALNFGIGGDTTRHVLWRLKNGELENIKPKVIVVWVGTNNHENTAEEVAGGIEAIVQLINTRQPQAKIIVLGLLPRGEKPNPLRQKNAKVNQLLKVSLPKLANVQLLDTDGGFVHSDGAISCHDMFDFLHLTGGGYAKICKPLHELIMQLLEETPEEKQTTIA
Large screens that a line does not name were inactive. Rows were chosen to be rich in hits. Some 3.8% of all compounds tested hit in one or more screens of this group.

CC(=O)O[C@@H](C[C@@H](C)C1=C2C[C@H](O)C3[C@@]4(C)CCC(=O)C(C)(C)C4CC[C@]3(C)[C@@]2(C)CC1)[C@H]1OC1(C)C (some centres undefined)	none (no result: M18AAP inhibitor, pPAFAH inh)
Cc1nc2sc(C(=O)Nc3ccccc3)c(N)c2c(C)c1[N+](=O)[O-]	none
CCn1c(C)nnc1SCC(=O)Nc1ccc(Cl)cc1	none (no result: pPAFAH inh)
O=C(NCc1ccc2c(c1)OCO2)c1nnc(Cc2ccc(Cl)cc2)o1	pPAFAH inh 28.8
NC1=C(Cl)C(=O)c2ccccc2C1=O	none (no result: Pemphigus Ab inh, M18AAP inhibitor, pPAFAH inh)
Cc1ccc(S(=O)(=O)c2nc(S(=O)(=O)c3ccccc3)sc2N2CCN(C)CC2)cc1	pPAFAH inh 31.2
CCC(=O)N(Cc1c(C)nn(-c2ccccc2)c1Cl)c1ccc(Cl)cc1	PAFAH1B2 inh 24
Cc1cc(=O)[nH]c(SCC(=O)Nc2nnc(CC(C)C)s2)n1	none
COc1ccc(C=O)cc1OC(=O)N1CCOCC1	none
NC(Cc1c[nH]c2ccc(OCc3ccccc3)cc12)C(=O)O (centres undefined)	pPAFAH inh 25.9
Cc1cc2cc(CNC(=O)Cc3cccs3)ccc2n1C	Pemphigus Ab inh 63.6 (no result: M18AAP inhibitor)
CCCN(CCC)c1nc(Cl)nc(NCc2ccco2)n1	pPAFAH inh 25.5
O=C(COC(=O)Cc1ccc(Cl)cc1)Nc1ccc(OC(F)F)cc1	pPAFAH inh 29
COc1ccccc1C(=O)Nc1ccccc1SC(=O)c1ccccc1OC	M18AAP inhibitor 30.9
COc1ccc(NC(=O)O/N=C/c2ccc(Br)cc2)cc1	PAFAH1B2 inh 46.2
Cc1cc(NCCN2CCOCC2)n2nc(C)c(-c3ccc(Cl)cc3)c2n1	pPAFAH inh 28
Cc1cc(NCCCn2ccnc2)n2nc(C)c(-c3ccccc3)c2n1	none
COc1ccc(C(=O)NCCSc2ccccc2)cc1OC	none
Cc1ccc(CNC(=O)CCn2cc(-c3ccc(F)cc3)nc2-c2ccncc2)cc1	PAFAH1B2 inh 29 (no result: M18AAP inhibitor)
O=C(c1ccccc1)N1CCN(C(=O)c2nn3c(C(F)(F)F)cc(-c4ccco4)nc3c2Br)CC1	pPAFAH inh 34.3
Oc1ccc(C23CC4CC(CC(C4)C2)C3)cc1O	Pemphigus Ab inh inconclusive, M18AAP inhibitor 90.2, PAFAH1B2 inh 61.1
c1ccc2c(C3CCO3)cccc2c1 (centres undefined)	none (no result: M18AAP inhibitor)
CCN1CCN(CCCNC(=O)c2ccc3c(c2)NC(=O)/C(=C\c2cccc(C)c2)S3)CC1	none
CCC(C(=O)OCC(=O)Nc1c(C)nn(-c2ccccc2)c1C)c1ccccc1 (centres undefined)	none (no result: M18AAP inhibitor)
N#CCSc1nc(Nc2ccc3c(c2)OCO3)c2ccccc2n1	pPAFAH inh 26
O=S(=O)(Nc1cccc(S(=O)(=O)N2CCCC2)c1)c1cccs1	none (no result: Pemphigus Ab inh, M18AAP inhibitor)
COc1ccccc1NC(=O)COc1cccc2c1CCNC2=O	none (no result: M18AAP inhibitor)
CN(C)CCCCOc1ccccc1-c1ccccc1	M18AAP inhibitor 29
CCn1c(CNC(=O)c2ccccc2OC)nnc1SCC(=O)c1ccc(F)cc1	none
CCN1CCN(C(c2cccs2)C(C)NC(=O)NC2CCCCC2)CC1 (centres undefined)	none
CC(C)n1c(SCC(=O)NCc2ccco2)nnc1C1CC1	M18AAP inhibitor 28.1
CCOC(=O)C1=C(COC(=O)COc2ccc(C(=O)CC)cc2)NC(=O)NC1C (centres undefined)	none (no result: M18AAP inhibitor)
COc1ccc(C(=O)Nc2ccc(Oc3ncnc4sc(-c5ccccc5)cc34)cc2)cc1OC	Pemphigus Ab inh -207.3
CC1(OC(=O)c2ccc(Cl)nc2)C(=O)C=C2C=C(C3CC3)OC=C2C1=O (centres undefined)	pPAFAH inh 43.9 (no result: Pemphigus Ab inh, PAFAH1B3 FP inh, PAFAH2 inh, M18AAP inhibitor, PAFAH1B2 inh)
COc1ccc(CNC(=O)c2c(O)c3cc(OC)c(OC)cc3[nH]c2=O)cc1OC	Pemphigus Ab inh 78.9 (no result: pPAFAH inh)
COc1ccc(OC)c(/C=C/C(=O)Oc2ccc(C(C)=O)cc2)c1	none
CCN1CCN(C(=O)CCc2nnc(CCCCc3ccccc3)o2)[C@@H](C)C1=O	none
Cc1ccc(S(=O)(=O)N2CCC(=O)N(C(COCc3ccc(Cl)cc3)Cc3ccccc3)CC2)cc1 (centres undefined)	PAFAH1B2 inh 25
O=S1(=O)CCN(Cc2ccncc2)CC1	none (no result: PAFAH1B3 FP inh, PAFAH2 inh, M18AAP inhibitor, pPAFAH inh, PAFAH1B2 inh)
O=c1cc(-c2ccc(Cl)c(Cl)c2)[nH][nH]1	pPAFAH inh 25.9
Cc1ccc(CSC2=Nc3sccc3C3=NC(=O)CN23)cc1	pPAFAH inh 27.2
Cc1cc(C)n2[nH]c(=O)cc2n1	none (no result: PAFAH1B3 FP inh, PAFAH2 inh, M18AAP inhibitor, pPAFAH inh, PAFAH1B2 inh)
O=C1CC[C@@H](C(=O)N2CSC[C@@H]2C(=O)Nc2cccc(C(F)(F)F)c2)N1	none (no result: PAFAH1B3 FP inh, PAFAH2 inh, M18AAP inhibitor, pPAFAH inh, PAFAH1B2 inh)
O=C(CSc1ccc(Cl)cc1)N/N=C/c1cccnc1	none
Nc1ccn(C2OC(COP(=O)(O)O)C(O)C2O)c(=O)n1 (centres undefined)	none (no result: M18AAP inhibitor, pPAFAH inh)
CCOC(=O)C1(CC2CCCCO2)CCN(Cc2cc3ccccc3[nH]2)CC1 (centres undefined)	none
CCC(O)C1CCN(Cc2cn(Cc3ccccc3)nc2-c2cc3ccccc3o2)CC1 (centres undefined)	pPAFAH inh 27.8
Nc1nc(-c2ccccc2)c(N=Nc2cccc3ccccc23)s1	pPAFAH inh 30.7
CCCn1c(NCc2cc(C)ccc2O)nc2ccccc21	M18AAP inhibitor 30
O=C1N=C(N2CCN(c3cccc4ccccc34)CC2)S/C1=C/c1cccs1	none
CC(=O)N1CCN(c2nnc(-c3ccc(C)cc3)c3ccccc23)CC1	none
Cc1ccc2nc(NC(=O)C3CCN(c4ncnc5sc(C)c(C)c45)CC3)sc2c1	Pemphigus Ab inh 86
Oc1ccc(/C=N/NC(=S)Nc2cccnc2)cc1	M18AAP inhibitor 30.8
Cc1ccc(-c2cc(-c3ccc(Cl)cc3)c(C#N)c(N)n2)o1	pPAFAH inh 24.9
Cc1csc(CNc2ncnc3ccc(-c4ccccc4Cl)cc23)c1	pPAFAH inh 28.7 (no result: M18AAP inhibitor)
O=C(CSc1nc(O)cc(=O)n1-c1ccccc1)c1ccc(Br)cc1	pPAFAH inh 24.7 (no result: Pemphigus Ab inh)
NS(=O)(=O)c1ccc(NC(=S)N2CCN(c3ccc(Cl)c(Cl)c3)CC2)cc1	Pemphigus Ab inh 53
O=C(O)c1cc(O)c2c(c1)[C@@H]([C@H]1c3cc(C(=O)O)cc(O)c3C(=O)c3c(O[C@@H]4O[C@H](CO)[C@@H](O)[C@H](O)[C@H]4O)cccc31)c1cccc(OC3O[C@H](CO)[C@@H](O)[C@H](O)[C@H]3O)c1C2=O (some centres undefined)	Pemphigus Ab inh -1.1, PAFAH1B3 FP inh 75.9, PAFAH2 inh 86.0, pPAFAH inh 96.9, PAFAH1B2 inh 78.3 (no result: M18AAP inhibitor)
O=C(CCN1C(=O)c2ccccc2C1=O)NCc1ccccc1	none
